Experimental data: PubChem BioAssay (Tox21)
Records with an inconclusive call do not appear. The source made the active and inactive calls. Unless noted, calls come from the whole dose curve; as a rule, active = well fitted curve in the direction sought with a large enough effect in the repeat runs; inconclusive = weak or mixed curves; inactive = no such curve, though single readings can be large; an effect the other way counts as inactive or inconclusive. Where a SMILES comes first, the peptide text is derived from it. [ ]: non-standard residue; d: D form. pGlu = O=C1CC[C@@H](C(=O)O)N1

How the values were obtained:
[1] = target: Estrogen receptor beta (Homo sapiens) (UniProt Q92731); test: qHTS assay to identify small molecule agonists of the estrogen receptor beta (ER-beta) signaling pathway (AID 1259377; active = well fitted activation curve with a large enough effect in the signal ratio in the repeat runs, not every such curve was filed as active; the % refers to the signal ratio)
Chain of Estrogen receptor beta (Homo sapiens) (Q92731 whole entry, looked up): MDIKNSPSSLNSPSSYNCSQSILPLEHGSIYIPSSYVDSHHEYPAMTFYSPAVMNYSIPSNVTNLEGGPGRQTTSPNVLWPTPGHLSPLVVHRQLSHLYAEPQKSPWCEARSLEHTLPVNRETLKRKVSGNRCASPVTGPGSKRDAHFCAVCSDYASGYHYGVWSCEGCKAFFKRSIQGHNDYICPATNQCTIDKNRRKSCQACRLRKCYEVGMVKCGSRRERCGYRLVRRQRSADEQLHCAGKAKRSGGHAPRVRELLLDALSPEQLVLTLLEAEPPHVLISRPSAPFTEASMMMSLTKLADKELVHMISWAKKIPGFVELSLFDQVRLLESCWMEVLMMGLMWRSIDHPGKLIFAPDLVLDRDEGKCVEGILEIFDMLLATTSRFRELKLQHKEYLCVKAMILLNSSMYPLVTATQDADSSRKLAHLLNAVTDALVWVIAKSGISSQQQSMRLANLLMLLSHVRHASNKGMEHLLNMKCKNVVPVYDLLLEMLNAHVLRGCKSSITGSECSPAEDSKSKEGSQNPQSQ
Method in brief: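 Measured by fluorescence intensity from a B/G FRET beta-lactamase substrate (2 h, room temperature) in ER-beta-UAS-bla HEK293T cells treated with DMSO-dissolved compounds for 16 hr at 37C and 5% CO2.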

[2] = target: Estrogen receptor beta (Homo sapiens) (UniProt Q92731); test: qHTS assay to identify small molecule antagonists of the estrogen receptor beta (ER-beta) signaling pathway (AID 1259378; active = well fitted inhibition curve with a large enough effect in the signal ratio in the repeat runs, not every such curve was filed as active; the % refers to the signal ratio)
Method in brief: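 ER-beta-UAS-bla HEK293T cells in 2% charcoal-stripped FBS medium treated with compound plus 1nM final 17-beta-estradiol for 16 hr at 37C. Beta-lactamase reporter read by FRET substrate fluorescence after 2 hours at room temperature.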

[3] = qHTS assay to identify small molecule agonists of the androgen receptor (AR) signaling pathway in the presence of an antagonist - cell viability counter screen (AID 1259379);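 note: MDA-kb2 human breast cancer cells carrying an MMTV luciferase reporter; series mostly up to about 92 µM; nearly all actives have a fitted effect of over 25% in size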
Method in brief: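 Nilutamide-containing (3.0uM final) MDA-kb2 cultures, 3,000 cells/well, were treated with compounds across 15 concentrations. After 16 hr at 37C with no CO2, cell viability was determined by CellTiter-Fluor fluorescence in the luciferase assay wells.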

[4] = qHTS assay to identify small molecule agonists of the estrogen receptor beta (ER-beta) signaling pathway - cell viability counter screen (AID 1259380); note: nearly all actives have a fitted effect of over 30% in size
Method in brief: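 Steps: plate ER-beta-UAS-bla HEK293T cells, rest 6 hr; add compounds in DMSO; incubate 16 hr at 37C, 5% CO2; add FRET substrate 2 hr; add CellTiter-Glo, wait 30 min at room temperature; read luminescence.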

[5] = qHTS assay to identify small molecule antagonists of the estrogen receptor beta (ER-beta) signaling pathway - cell viability counter screen (AID 1259382); note: series mostly up to about 92 µM; nearly all actives have a fitted effect of over 55% in size
Method in brief: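 Viability is scored by CellTiter-Glo luminescence (30 min, room temperature) in ER-beta-UAS-bla HEK293T wells already read for reporter fluorescence. Compound exposure lasts 16 hr at 37C alongside 1nM 17-beta-estradiol in charcoal-stripped serum medium.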

[6] = qHTS assay to identify small molecule agonists or antagonists of the thyroid stimulating hormone receptor (TSHR) signaling pathway - wild type cell line counter screen (AID 1259384; calls by dose curve)
Method in brief: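 Wild-type Hek293 cells, 800/well, 18 h at 37C, then compound with Ro20-1724 for 30 min RT. cAMP by HTRF (cAMP-d2/anti-cAMP cryptate), 1 h RT, fluorescence read. 15 concentrations, triplicates.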

[7] = target: Thyrotropin receptor (Homo sapiens) (UniProt P16473); test: qHTS assay to identify small molecule antagonists of the thyroid stimulating hormone receptor (TSHR) signaling pathway (AID 1259385; calls by dose curve; note: nearly all actives have a fitted effect of over 20% in size)
Chain of Thyrotropin receptor (Homo sapiens) (P16473 whole entry, looked up): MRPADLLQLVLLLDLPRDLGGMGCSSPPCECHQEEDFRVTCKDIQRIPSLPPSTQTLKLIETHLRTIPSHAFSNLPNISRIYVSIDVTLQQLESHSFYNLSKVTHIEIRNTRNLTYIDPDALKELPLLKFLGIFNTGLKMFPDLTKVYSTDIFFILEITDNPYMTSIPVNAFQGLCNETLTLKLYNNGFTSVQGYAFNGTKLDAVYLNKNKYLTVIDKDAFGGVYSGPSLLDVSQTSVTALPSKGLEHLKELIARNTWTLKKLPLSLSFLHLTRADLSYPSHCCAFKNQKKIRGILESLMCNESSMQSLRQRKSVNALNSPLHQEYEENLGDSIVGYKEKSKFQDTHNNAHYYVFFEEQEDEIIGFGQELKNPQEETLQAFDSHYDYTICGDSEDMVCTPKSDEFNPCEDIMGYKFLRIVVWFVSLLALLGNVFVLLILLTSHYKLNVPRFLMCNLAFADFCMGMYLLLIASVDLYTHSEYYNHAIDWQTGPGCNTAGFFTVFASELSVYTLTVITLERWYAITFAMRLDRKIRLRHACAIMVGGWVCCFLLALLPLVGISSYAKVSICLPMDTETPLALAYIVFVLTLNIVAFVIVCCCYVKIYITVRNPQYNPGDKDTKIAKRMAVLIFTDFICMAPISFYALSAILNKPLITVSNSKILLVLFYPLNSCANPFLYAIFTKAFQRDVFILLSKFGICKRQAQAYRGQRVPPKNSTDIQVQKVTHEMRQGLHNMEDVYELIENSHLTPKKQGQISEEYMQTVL
Method in brief: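 TSHR-HEK293 cells (800/well) plated 18 h, then compounds with Ro20-1724 and TSH at 1.5 ng/mL final, 30 min at room temperature. cAMP quantified by HTRF (cAMP-d2/anti-cAMP-cryptate, 1 h); 15 concentrations in triplicate.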

[8] = qHTS assay to identify small molecule agonists of the estrogen receptor alpha (ER-alpha) signaling pathway in the presence of an antagonist - cell viability counter screen (AID 1259386);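 note: series mostly up to about 92 µM; cells exposed to compounds for 22 h at 37 °C before the viability read; nearly all actives have a fitted effect of over 30% in size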
Method in brief: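 In this counter screen, compound effects on VM7Luc4E2 viability were tested in the presence of the antagonist ICI-182,780 at 10.0nM final. Compounds were dosed at 15 concentrations, exposure lasted 22hr, and the CellTiter-Fluor signal was read.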

[9] = target: Estrogen receptor (Homo sapiens) (UniProt P03372); test: qHTS assay to identify small molecule agonists of the estrogen receptor alpha (ER-alpha) signaling pathway in the presence of an antagonist (AID 1259383; calls by dose curve; note: top concentration of the series differs between compounds; nearly all actives have a fitted effect of over 15% in size)
Chain of Estrogen receptor (Homo sapiens) (P03372 whole entry, looked up): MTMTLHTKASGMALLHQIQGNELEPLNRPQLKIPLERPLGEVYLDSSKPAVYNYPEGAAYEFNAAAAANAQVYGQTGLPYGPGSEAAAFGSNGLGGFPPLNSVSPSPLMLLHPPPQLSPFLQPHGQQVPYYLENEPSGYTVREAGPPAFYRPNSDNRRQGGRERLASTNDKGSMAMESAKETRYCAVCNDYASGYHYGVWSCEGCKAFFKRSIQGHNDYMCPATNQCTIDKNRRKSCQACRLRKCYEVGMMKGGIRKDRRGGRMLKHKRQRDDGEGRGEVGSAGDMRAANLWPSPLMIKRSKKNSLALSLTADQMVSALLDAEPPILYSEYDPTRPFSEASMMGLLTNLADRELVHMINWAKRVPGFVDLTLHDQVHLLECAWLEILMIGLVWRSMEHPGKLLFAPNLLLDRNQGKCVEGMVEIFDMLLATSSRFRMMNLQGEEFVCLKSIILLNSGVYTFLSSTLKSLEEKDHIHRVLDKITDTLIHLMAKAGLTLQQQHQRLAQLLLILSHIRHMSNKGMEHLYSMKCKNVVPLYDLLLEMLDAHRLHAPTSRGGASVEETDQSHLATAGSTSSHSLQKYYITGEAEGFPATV
Method in brief: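 Readout was ERE-driven luciferase luminescence in VM7Luc4E2 cells, which express full-length ER-alpha endogenously. Compounds were tested at 15 concentrations for 22hr alongside 10.0nM ICI-182,780 (final concentration).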

[10] = target: Androgen receptor (Homo sapiens) (UniProt P10275); test: qHTS assay to identify small molecule agonists of the androgen receptor (AR) signaling pathway in the presence of an antagonist (AID 1259381; calls by dose curve; note: nearly all actives have a fitted effect of over 15% in size)
Chain of Androgen receptor (Homo sapiens) (P10275 whole entry, looked up): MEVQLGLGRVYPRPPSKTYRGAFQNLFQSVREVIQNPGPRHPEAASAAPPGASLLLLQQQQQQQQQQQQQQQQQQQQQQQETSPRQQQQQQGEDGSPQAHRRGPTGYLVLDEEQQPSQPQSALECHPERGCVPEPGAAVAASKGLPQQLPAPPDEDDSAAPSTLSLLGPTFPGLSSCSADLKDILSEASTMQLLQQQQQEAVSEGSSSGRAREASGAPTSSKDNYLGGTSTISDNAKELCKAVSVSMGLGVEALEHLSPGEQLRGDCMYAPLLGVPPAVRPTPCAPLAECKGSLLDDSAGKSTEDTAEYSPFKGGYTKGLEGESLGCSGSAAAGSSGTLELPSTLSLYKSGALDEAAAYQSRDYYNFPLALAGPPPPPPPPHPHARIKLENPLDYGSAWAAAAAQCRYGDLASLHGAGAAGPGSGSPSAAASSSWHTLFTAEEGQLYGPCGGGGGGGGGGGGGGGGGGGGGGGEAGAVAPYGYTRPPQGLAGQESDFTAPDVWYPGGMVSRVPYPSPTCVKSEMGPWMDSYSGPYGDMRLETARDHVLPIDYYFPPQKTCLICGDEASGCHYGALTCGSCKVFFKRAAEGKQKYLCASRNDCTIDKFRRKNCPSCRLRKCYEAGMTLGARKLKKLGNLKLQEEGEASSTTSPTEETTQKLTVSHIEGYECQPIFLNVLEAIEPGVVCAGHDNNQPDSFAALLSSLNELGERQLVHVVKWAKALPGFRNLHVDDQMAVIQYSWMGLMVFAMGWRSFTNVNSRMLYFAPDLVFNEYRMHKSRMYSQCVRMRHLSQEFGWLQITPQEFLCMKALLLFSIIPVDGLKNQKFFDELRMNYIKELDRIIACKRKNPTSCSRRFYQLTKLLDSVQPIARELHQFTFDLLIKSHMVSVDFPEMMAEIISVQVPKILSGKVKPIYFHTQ
Method in brief: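 Reporter-gene luminescence from MDA-kb2 cells exposed 16hr at 37C (0% CO2) to 15-point compound titrations with 3.0uM final nilutamide as AR antagonist.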

Measured: Potency

CC1=C(C/C=C(\C)CCC[C@H](C)CCC[C@H](C)CCCC(C)C)C(=O)c2ccccc2C1=O
not listed: [9] | [10]
inactive: all other assays above

C[C@@H]1CCC[C@H](C)N1
not listed: [9] | [10]
inactive: all other assays above

CC(C)(C)OC(=O)c1cccc(N)c1
not listed: [9] | [10]
inactive: all other assays above

CC(C)c1ccc2ncccc2c1
not listed: [6] | [7] | [10]
inactive: all other assays above

CCC(=O)OCc1ccccc1
not listed: [9] | [10]
inactive: all other assays above

CN1CC(=O)N/C1=N/C(=O)Nc1cccc(Cl)c1
not listed: [9] | [10]
inactive: all other assays above

COc1cc(C(=O)OC(COCCC(C)C)CN2CCOCC2)cc(OC)c1OC (configuration not stated)
not listed: [10]
inactive: all other assays above

CN(C)CCCCCCN(C)C
not listed: [9] | [10]
inactive: all other assays above

Cc1nc(C2CCCCC2)c(-c2ccc(S(N)(=O)=O)c(F)c2)o1
not listed: [10]
inactive: all other assays above

CN(C)[C@@H]1C(=O)C(C(=O)NCN2CCCC2)=C(O)[C@@]2(O)C(=O)C3=C(O)c4c(O)cccc4[C@@](C)(O)C3C[C@@H]12 (some centres not stated)
not listed: [9] | [10]
inactive: all other assays above

CCCCCC(=O)OCCc1ccccc1
not listed: [7] | [10]
inactive: all other assays above

O=C(c1ccccc1)C1(O)CCCCC1
not listed: [9] | [10]
inactive: all other assays above

c1ccc2sc(SN3CCOCC3)nc2c1
not listed: [9] | [10]
inactive: all other assays above

CCOC(=O)C1=NOC(c2ccccc2)(c2ccccc2)C1
not listed: [9] | [10]
inactive: all other assays above

CC(C)(CCC(=O)O)C(=O)O
not listed: [6] | [7] | [10]
inactive: all other assays above

CCOC(=O)OC(C)OC1=C(C(=O)Nc2ccccn2)N(C)S(=O)(=O)c2ccccc21 (configuration not stated)
not listed: [9] | [10]
inactive: all other assays above

CCOC(=O)c1ccccc1
not listed: [6] | [7] | [10]
inactive: all other assays above

CC(C)CC(C)(N)C#N (configuration not stated)
not listed: [9] | [10]
inactive: all other assays above

Nc1ccncc1N
not listed: [9] | [10]
inactive: all other assays above

C1CCC2=NCCCN2CC1
not listed: [9] | [10]
inactive: all other assays above

CC(C)(N)C#N
not listed: [6] | [8] | [10]
inactive: all other assays above

O=C(O)CNC(=O)c1ccccc1
not listed: [9] | [10]
inactive: all other assays above

COc1cc(-c2ccc(=O)[nH]n2)ccc1OC(F)F
not listed: [10]
inactive: all other assays above

CNCCO
not listed: [4] | [9] | [10]
inactive: all other assays above

Cc1onc(-c2c(Cl)cccc2Cl)c1C(=O)Cl
not listed: [4]
inactive: all other assays above

NS(=O)(=O)Cc1noc2ccccc12
not listed: [4] | [9]
inactive: all other assays above

CC(C)CCCO
not listed: [4] | [10]
inactive: all other assays above

CN(C)CCCN(C)CCCN(C)C
not listed: [4] | [6] | [10]
inactive: all other assays above

C=C(C)C(=O)OCC1CCCO1 (configuration not stated)
inactive: [1] | [2] | [3] | [4] | [5] | [8]

CC1(C)OC[C@@H](COC(=O)CCc2ccc(OC[C@@H](O)CNCCNC(=O)N3CCOCC3)cc2)O1
not listed: [4] | [6]
inactive: all other assays above

CCCCCCC#CC(=O)OC
inactive: [1] | [2] | [3] | [4] | [5] | [8]

COCCOCC(OC)OC
not listed: [4] | [6] | [10]
inactive: all other assays above

CC(=O)c1ccccc1[N+](=O)[O-]
not listed: [6] | [9] | [10]
inactive: all other assays above

O=CN(CCO)CCO
not listed: [6] | [9] | [10]
inactive: all other assays above

CC1=CC(=O)[C@H]2C[C@@H]1C2(C)C
inactive: [1] | [2] | [3] | [5] | [9] | [8]

CCOc1ccccc1OCC
not listed: [6] | [9] | [10]
inactive: all other assays above

O=C(CO)[C@@H](O)[C@H](O)[C@H](O)CO
not listed: [4] | [6] | [10]
inactive: all other assays above

O=[N+]([O-])c1ccc(/C=N\O)o1
not listed: [4] | [10]
inactive: all other assays above

CCC(C)(CN(C)C)OC(=O)c1ccccc1 (configuration not stated)
inactive: [1] | [2] | [3] | [4] | [5] | [8]

CCNC(=O)[C@@H]1CCCN1C(=O)[C@H](CCCN=C(N)N)NC(=O)[C@H](CC(C)C)NC(=O)CNC(=O)[C@H](Cc1ccc(O)cc1)NC(=O)[C@H](CO)NC(=O)[C@H](Cc1c[nH]c2ccccc12)NC(=O)[C@H](Cc1cnc[nH]1)NC(=O)[C@@H]1CCC(=O)N1 ([pGlu]HWSYGLRP-NHEt)
not listed: [4] | [10]
inactive: all other assays above

O=[N+]([O-])c1cncn1CCN1CCOCC1
not listed: [4] | [6]
inactive: all other assays above

CCCCCCCCN1CCCC1=O
not listed: [6] | [9] | [10]
inactive: all other assays above

OCCc1ccccn1
inactive: [1] | [2] | [3] | [4] | [5] | [8]

CCCc1ncc(C[n+]2ccccc2C)c(N)n1
inactive: [1] | [2] | [3] | [4] | [5] | [8]

COC(=O)Nc1ccc(Cl)c(Cl)c1
not listed: [4] | [9]
inactive: all other assays above

C=C(C)C(=O)OCCOCCOCCOCCOC(=O)C(=C)C
not listed: [4] | [9] | [10]
inactive: all other assays above

CC(=O)NC(=O)c1ccccc1O
not listed: [4] | [10]
inactive: all other assays above

CCN1CCOCC1
inactive: [1] | [2] | [3] | [4] | [5] | [8]

C=CC(C)(CCC=C(C)C)OC(=O)CC (configuration not stated)
not listed: [6] | [9] | [10]
inactive: all other assays above

c1ccc(Cc2ccccc2)cc1
inactive: [1] | [2] | [3] | [4] | [5] | [8]

CCC(C)(CCCC(C)C)OC(C)=O (configuration not stated)
not listed: [4] | [10]
inactive: all other assays above

CC(=O)Nc1ccc(OCC(O)CNC(C)C)cc1 (configuration not stated)
not listed: [4] | [9] | [10]
inactive: all other assays above

C[C@H]1[C@H](NC(=O)/C(=N/OC(C)(C)C(=O)O)c2csc(N)n2)C(=O)N1S(=O)(=O)O (stereo in doubt)
not listed: [9] | [10]
inactive: all other assays above

CCCCc1nc(Cl)c(CO)n1Cc1ccc(-c2ccccc2-c2nn[nH]n2)cc1
inactive: [1] | [2] | [3] | [4] | [5] | [8]

C=CCCC(=O)O
not listed: [4] | [10]
inactive: all other assays above

CCO[Si](OCC)(OCC)c1ccccc1
not listed: [9] | [10]
inactive: all other assays above

N[C@H](C(=O)O)[C@@H](O)c1ccc(O)c(O)c1
not listed: [6] | [9] | [10]
inactive: all other assays above

CC1(C)[C@@H]2CC[C@@]1(C)[C@H](O)C2
not listed: [9] | [10]
inactive: all other assays above

NC(=O)Cc1cccc2ccccc12
not listed: [9] | [10]
inactive: all other assays above

O=C1CCCCCCCCCCCCCCO1
not listed: [7] | [9] | [10]
inactive: all other assays above

CCCCOCCOC(=O)CCCCCCCCC(=O)OCCOCCCC
not listed: [6] | [9] | [10]
inactive: all other assays above

O=S(=O)(O)c1cccc(S(=O)(=O)O)c1
inactive: [3] | [4] | [10] | [5] | [7] | [8]
